# Inconclusive results are not listed. Activity calls are given as the source filed them. Calls come from the whole dose curve; as a rule, active = well fitted inhibition curve with a large enough effect; inconclusive = small, poorly fitted or top-dose-only effect; inactive = flat fitted curve, though single readings scatter.
# Test system: CRL-7250
# Assay: qHTS assay to identify novel small-molecules to repurpose for Merkel cell carcinoma treatment (AID 1296009); note: nearly all actives have a fitted effect of over 60% in size
# Settings: MCC and control cell lines, CellTiter-Glo viability, 72 h; at 44.8 µM (top of the series) unless noted
# How it was run: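 CellTiter-Glo luminescence after 72 hr compound exposure at 37 degree celsius gave cell viability. Libraries NPC and MIPE were run as 8- and 11-point dose responses; RLUs normalized to DMSO (negative) and no-cell (cytotoxicity) controls.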
row,Structure (SMILES),outcome
1,NCCCNCCSP(=O)(O)O,inactive [at 9.27 µM]
2,CCn1cc(C(=O)O)c(=O)c2cc(F)c(N3CCNC(C)C3)c(F)c21 (configuration not stated),inactive
3,Cc1c(C)c2c(c(C)c1O)CCC(C)(COc1ccc(CC3SC(=O)NC3=O)cc1)O2 (configuration not stated),inactive
4,O=C(CO)[C@@H](O)[C@H](O)[C@@H](O)CO,inactive
5,Cc1cc(CCCOc2c(C)cc(-c3noc(C(F)(F)F)n3)cc2C)on1,inactive
6,Cc1cc2nc3c(=O)[nH]c(=O)nc-3n(C[C@H](O)[C@H](O)[C@H](O)CO)c2cc1C,inactive [at 17.4 µM]
7,Cc1cccc(C)c1NC(=O)c1cc(S(N)(=O)=O)c(Cl)cc1O,inactive
8,NS(=O)(=O)c1cc(C(=O)NN2C[C@H]3[C@H]4CCC(C4)[C@H]3C2)ccc1Cl,inactive
9,C[C@@H]1C[C@H]2[C@@H]3C[C@H](F)C4=CC(=O)C=C[C@]4(C)[C@@]3(F)[C@@H](O)C[C@]2(C)[C@@]1(O)C(=O)CO,inactive
10,CCCNC(C)C(=O)Nc1c(C)csc1C(=O)OC (configuration not stated),inactive
11,CCCCCCCCCCCCCCCC(=O)NCCO,inactive
12,O=C1CC(c2ccc(Cl)cc2)CC(=O)N1,inactive
13,CC(C)=CCC/C(C)=C/CO,inactive
14,NCCCC[C@H](N[C@@H](CCc1ccccc1)C(=O)O)C(=O)N1CCC[C@H]1C(=O)O,inactive
15,C/C(=C(\CCO)SS/C(CCO)=C(\C)N(C=O)Cc1cnc(C)nc1N)N(C=O)Cc1cnc(C)nc1N,inactive
16,CCOc1cc(CC(=O)N[C@@H](CC(C)C)c2ccccc2N2CCCCC2)ccc1C(=O)O,inactive
17,CC(C)c1ccc2oc3nc(N)c(C(=O)O)cc3c(=O)c2c1,inactive
18,CC(CN(C)C)C(C)(O)Cc1ccc(Cl)cc1 (configuration not stated),inactive
19,NC(=O)N1c2ccccc2C=Cc2ccccc21,inactive

row,Structure (SMILES),outcome
1,O=S(=O)(O)CCS,inactive
2,O=C(O)CCCC[C@@H]1SC[C@@H]2NC(=O)N[C@@H]21,inactive
3,C[C@](N)(Cc1ccc(O)cc1)C(=O)O,inactive [at 4.96 µM]
4,Nc1nc2ccc(OC(F)(F)F)cc2s1,inactive
5,CC(=O)NC[C@H]1CN(c2ccc(N3CCOCC3)c(F)c2)C(=O)O1,inactive
6,CC[N+](CC)(CCNC(=O)C(=O)NCC[N+](CC)(CC)Cc1ccccc1Cl)Cc1ccccc1Cl,inactive
7,CCC[C@@]1(CCc2ccccc2)CC(O)=C([C@H](CC)c2cccc(NS(=O)(=O)c3ccc(C(F)(F)F)cn3)c2)C(=O)O1,inactive
8,CC(C(=O)O)c1ccc2c(c1)[nH]c1ccc(Cl)cc12 (configuration not stated),inactive
9,CC(C)(C)C(=O)Oc1ccc(S(=O)(=O)Nc2ccccc2C(=O)NCC(=O)O)cc1,inactive
10,COc1ccc(C2CNC(=O)C2)cc1OC1CCCC1 (configuration not stated),inactive
11,CCN1CCN(C(=O)N[C@@H](C(=O)N[C@@H]2C(=O)N3[C@@H]2SC(C)(C)[C@H]3C(=O)O)c2ccccc2)C(=O)C1=O,inactive
12,Cc1c(NC(C)C)c(=O)n(-c2ccccc2)n1C,inactive
13,CCOC(=O)Oc1ccc(CCNC(=O)[C@H](CCSC)NC(C)=O)cc1OC(=O)OCC,inactive
14,CC[N+](C)(CC)CCOC(=O)C1c2ccccc2Oc2ccccc21,inactive
15,Cc1c[nH]c2ccccc12,inactive
16,O=C(O)Cn1c(=O)n(Cc2ccc(Br)cc2F)c(=O)c2ccc(Cl)cc21,inactive
17,Cc1onc(-c2ccccc2)c1-c1ccc(S(N)(=O)=O)cc1,inactive
18,O=C(O)c1cc(=O)[nH]c(=O)[nH]1,inactive
